The full ranking holds about 35,000 sequences; the median of “fluorescence intensity (a.u.)” is about 10,000, and the highest 2% start at about 52,000. This is one part of a sample in which the highest values are shown more often than they occur.

The assay concerns the target T1, OsWOX13 (Oryza sativa, UniProt Q5QMM3 1-267).
T1 sequence: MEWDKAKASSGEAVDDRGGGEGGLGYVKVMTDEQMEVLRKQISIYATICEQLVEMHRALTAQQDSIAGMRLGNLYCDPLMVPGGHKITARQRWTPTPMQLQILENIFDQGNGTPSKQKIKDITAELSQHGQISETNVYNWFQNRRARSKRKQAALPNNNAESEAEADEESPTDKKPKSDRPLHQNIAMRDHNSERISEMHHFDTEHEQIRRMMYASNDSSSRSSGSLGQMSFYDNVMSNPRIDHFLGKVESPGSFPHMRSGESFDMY
As to the kind of experiment: protein-binding microarray (RPBM); PBS, 2% BSA, 51.3 ng/ul salmon testes DNA, 50 uM zinc acetate, 200 nM TF, 25 C, 1 h; high values mean tight binding. As to conditions: protein: recombinant; tags: N-terminal polyhistidine and DsRed monomer fusion (pET32a); label: CyDye5-dUTP incorporated in the synthesized complementary strand; 3' TTTTT single-stranded linker to array surface; dsDNA, one strand shown. In short, it runs like this:
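Per-feature fluorescence intensity (arbitrary units), read on an Axon 4000B scanner, is the binding signal. Transcription factors carrying an N-terminal polyhistidine tag and DsRed fusion were expressed in E. coli BL21-CodonPlus and purified on Ni–NTA. A custom Agilent array, made double-stranded by primer extension with Cy5-dUTP and blocked with 2% BSA, was incubated with 200 nM protein in PBS, 2% BSA, salmon testes DNA and 50 µM zinc acetate at 25 °C for 1 h and then washed.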
Regarding “GTCATCATTGATTGATATGATTTTGTATGTGTGAGCAATGCGGAGTCACCTAGTGCAG”, the binding signal was 59400 fluorescence intensity (a.u.).

As for “TAATTAATTAATTGATTGATTGATTTGAAACTGATTAATTCGGAGTCACCTAGTGCAG”, the binding signal is 56200 fluorescence intensity (a.u.).

For the sequence “AAACCAATTTCAATTACCAATTACTCCCTAATATTAGCTACGGAGTCACCTAGTGCAG”, the binding signal is 18900 fluorescence intensity (a.u.).

Consider “ATTAATTATTTATTTCTTATATTACAGATTTTCAGTATATCGGAGTCACCTAGTGCAG”, for which the binding signal was 18600 fluorescence intensity (a.u.).

As to “TTCTAATTAGATTTGATAAAGTACTAATATTCATTTTGGTCGGAGTCACCTAGTGCAG”, the binding signal is 63100 fluorescence intensity (a.u.).

Take “TGTTGTGATTGGTTGAGAAATGTGGGTATGTGAGAAAATACGGAGTCACCTAGTGCAG”: the binding signal is 15200 fluorescence intensity (a.u.).

In the case of “ATTGGCTAGATTGGAAGCAAGAGAAGCTGCAGCGAAGGCACGGAGTCACCTAGTGCAG”, the binding signal is 7860 fluorescence intensity (a.u.).

Turning to “GTTAACTGAATATTATATCGAAGAAAACTTGCATTTCAGACGGAGTCACCTAGTGCAG”, the binding signal was 7980 fluorescence intensity (a.u.).

With “AGTTAACATGATTTATGATAATTTTAATGTAAATGGTATACGGAGTCACCTAGTGCAG”, the binding signal is 16700 fluorescence intensity (a.u.).

As for “TATTCAATCATCCAAGGTTTGCATATCATTGACCGGCGTGCGGAGTCACCTAGTGCAG”, the binding signal is 14400 fluorescence intensity (a.u.).

In the case of “TAAAATTAACGTGGACACTAATCTAGTTTAGACTTTGATTCGGAGTCACCTAGTGCAG”, the binding signal is 15500 fluorescence intensity (a.u.).

For the sequence “GTAAACTGCAATCAATCAGCCATTAAAATCTCATGCTCTGCGGAGTCACCTAGTGCAG”, the binding signal is 60000 fluorescence intensity (a.u.).

For the sequence “GTTAGATTAGATTGGTACCTCATGTTACCTCGTACCTCATCGGAGTCACCTAGTGCAG”, the binding signal is 55700 fluorescence intensity (a.u.).

“GTCATAATTTGAAATTCAAATTTAAACTATTCAAACAAAGCGGAGTCACCTAGTGCAG”: the binding signal was 23300 fluorescence intensity (a.u.).

Consider “TCCCCTCTGATTAATTAATTAATTAATTAATTAGCTAAAACGGAGTCACCTAGTGCAG”, for which the binding signal was 65500 fluorescence intensity (a.u.).

In the case of “GATCATTTCAGTGATTAATTTAATTGGAAAAGTAATTCAACGGAGTCACCTAGTGCAG”, the binding signal is 6700 fluorescence intensity (a.u.).

Consider “GTTTGATGAGTCCGGAATAGCATATAGCACATGGAATTGGCGGAGTCACCTAGTGCAG”, for which the binding signal was 3510 fluorescence intensity (a.u.).

“CTGTTTGATTTAGCTTAGGATTATTAGGTGTAAGCTGAAACGGAGTCACCTAGTGCAG”: the binding signal is 3910 fluorescence intensity (a.u.).

For “GCCTAAGATAATTGATAAGAGTGCTTAAAGTGTACAACCGCGGAGTCACCTAGTGCAG”, the binding signal was 37500 fluorescence intensity (a.u.).

For “ATTGATTATTATTTTAAAATAAAATGGCGTGTTAGGTTTTCGGAGTCACCTAGTGCAG”, the binding signal is 47300 fluorescence intensity (a.u.).

As to “TGATTAAATTGCTTTAACTTTTATTTAATTTGTAGAAAATCGGAGTCACCTAGTGCAG”, the binding signal was 22500 fluorescence intensity (a.u.).

In the case of “TCTAGAGAATTAGCCCTGATTATAATGTGAGACTTTGCATCGGAGTCACCTAGTGCAG”, the binding signal was 4870 fluorescence intensity (a.u.).

With “ACTATTATATTGATCAATTGATTACATAATTCACGTGTCGCGGAGTCACCTAGTGCAG”, the binding signal was 43700 fluorescence intensity (a.u.).

Take “TTTTAAACTAATACTTAATTAATCATATATTAATTAGGTACGGAGTCACCTAGTGCAG”: the binding signal is 19200 fluorescence intensity (a.u.).

For the sequence “TTTAAATTTTAATGATCGGTGATTTTGTGCAGGGAAAACGCGGAGTCACCTAGTGCAG”, the binding signal was 24200 fluorescence intensity (a.u.).

Consider “TAGCCACCGTGATTGATTGATCTATAGATCGATTGGTGCCCGGAGTCACCTAGTGCAG”, for which the binding signal was 64000 fluorescence intensity (a.u.).

For the sequence “CTTCTAATTATTTGATATTAGGTCATTCTCTAATATTCACCGGAGTCACCTAGTGCAG”, the binding signal is 21400 fluorescence intensity (a.u.).

On to “AAGTTTGATTAAAATTGGAACGATGTGATGGAAAAGTTAGCGGAGTCACCTAGTGCAG”, for which the binding signal is 17300 fluorescence intensity (a.u.).

For “CAAGAAATGACTTAATTAGAAAACCTCTTTGGAGCACCCACGGAGTCACCTAGTGCAG”, the binding signal was 11000 fluorescence intensity (a.u.).

As for “ATCTGATTCGTGATTAATTAGTAATTAATTAATCTTTACTCGGAGTCACCTAGTGCAG”, the binding signal is 61000 fluorescence intensity (a.u.).

For the sequence “GTAATTGCGGCCCATTAACCTAAATGGGCCGATCGAGTGGCGGAGTCACCTAGTGCAG”, the binding signal is 4580 fluorescence intensity (a.u.).

For “GAGCAGCAGCTTAATTGGATCATCGAATCTCGCACCGCCACGGAGTCACCTAGTGCAG”, the binding signal is 4860 fluorescence intensity (a.u.).

On to “GTTTAAAGAAATTGATGAAAGAAAAGCTTCATTGTTGGCTCGGAGTCACCTAGTGCAG”, for which the binding signal was 6180 fluorescence intensity (a.u.).

On to “AATGTCTGCAATTAATCAATCTGTTAATCTGTTATTAGTACGGAGTCACCTAGTGCAG”, for which the binding signal is 21900 fluorescence intensity (a.u.).

As for “GTACCTACCAGTAATTAATCAGCAGGCTCACTGTAATCAACGGAGTCACCTAGTGCAG”, the binding signal is 3470 fluorescence intensity (a.u.).

For “CGAAATTAATTAGCGAAATTAATTAACGCTTTACACAAGGCGGAGTCACCTAGTGCAG”, the binding signal was 64900 fluorescence intensity (a.u.).

For “TTGGGTGGCAATTATTAATCAGTCATGTCATTCAACTAGACGGAGTCACCTAGTGCAG”, the binding signal was 11700 fluorescence intensity (a.u.).

On to “TGTATGATTTATGTATAATTAGAGATATACAATCATATAACGGAGTCACCTAGTGCAG”, for which the binding signal was 16900 fluorescence intensity (a.u.).

As for “CATTGAATGTTTGGACACTAATTATAAATATTAAACGTAGCGGAGTCACCTAGTGCAG”, the binding signal was 9090 fluorescence intensity (a.u.).

For “ACATTGACACCAATCTTGAACATAATAGCGCATTACAGTACGGAGTCACCTAGTGCAG”, the binding signal is 7300 fluorescence intensity (a.u.).

On to “ACTTAATTATTGTTATGATTCATTCATGCATAAAGCGGTGCGGAGTCACCTAGTGCAG”, for which the binding signal is 55700 fluorescence intensity (a.u.).

Take “TTTAATCTTTAATATTGATTTTGCCACCAACTAAAACGGCCGGAGTCACCTAGTGCAG”: the binding signal is 4660 fluorescence intensity (a.u.).

Turning to “AAGTAATTTAGTCAACTCTAAAAGTAACTATGTGTGTGTGCGGAGTCACCTAGTGCAG”, the binding signal was 17300 fluorescence intensity (a.u.).

Turning to “TCTAGCTATTAATTTGCTCTCATTTATAACTTAGCCGCTACGGAGTCACCTAGTGCAG”, the binding signal is 6390 fluorescence intensity (a.u.).

As to “TAGTTAATTGTGCCAAACAAAATTCAAAATTAAGACATCTCGGAGTCACCTAGTGCAG”, the binding signal was 33000 fluorescence intensity (a.u.).

Consider “GTAACGGGATGATTGAAGCTACAACGAGAATGGCAACGTCCGGAGTCACCTAGTGCAG”, for which the binding signal is 22200 fluorescence intensity (a.u.).

Take “AATTAATTAATTAGCAATGCAGCATCGTCGATCATTGACCCGGAGTCACCTAGTGCAG”: the binding signal was 62500 fluorescence intensity (a.u.).

Values taken from PMC7819943, “Rice protein-binding microarrays: a tool to detect cis-acting elements near promoter regions in rice”.
